Screens (PubChem)
HP1b chromo inh – inhibitors of HP1-beta chromodomain binding to methylated histone tails. 390,000 compounds, 0.56% hits. AlphaScreen HP1-beta / biotin-H3K9me3 peptide binding. AID 540317. Potency, µM (top dose mostly 114 µM), without a hit: at the top dose activity change, negative = inhibition, actives largely listed as inhibitors; also: nearly all actives have a fitted effect of over 70% in size
Target sequence (P83916 whole entry, looked up): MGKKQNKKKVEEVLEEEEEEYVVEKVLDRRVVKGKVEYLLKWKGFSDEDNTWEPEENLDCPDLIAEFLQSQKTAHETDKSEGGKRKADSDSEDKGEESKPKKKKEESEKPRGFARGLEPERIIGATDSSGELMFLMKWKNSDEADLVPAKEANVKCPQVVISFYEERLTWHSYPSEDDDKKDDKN
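AlphaScreen: HP1-beta (50 nM) preformed 30 min with biotin-H3(1-18)K9me3 peptide (50 nM) in PBS pH 7.4, 0.01% Tween-20. Compound added for 30 min at RT, then streptavidin donor/nickel chelate acceptor beads (10 ug/mL) for 30 min.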
BAZ2B block – BAZ2B (human) inhibition. Q9UIF8. AlphaScreen BAZ2B-H3K14Ac peptide displacement. Potency, µM (series often up to 114 µM), inactives show at the highest dose activity change, negative = inhibition, most hits filed as inhibitors. 360,000 compounds, 4.4% hits; also: % is scaled to controls: 0 for no effect and ±100 for the full control effect; nearly all actives have a fitted effect of over 60% in size
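Protein-peptide AlphaScreen: BAZ2B 50 nM, b-H3K14Ac 50 nM, 1x PBS pH 7.4 + 0.01% Tween-20. Preincubation 30 min RT; cpd 30 min RT (top 110 uM); beads 20 min RT, light-protected.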
G9a block – G9a (human) methyltransferase inhibition; AID 504332; 350,000 compounds, 8.8% hits; Potency, µM (titrated, usually from 102 µM), inactives show top-dose activity, negative = inhibition, actives largely listed as inhibitors; G9a H3K9 monomethylation, AlphaScreen, 2 h; also: % is scaled to controls: 0 for no effect and ±100 for the full control effect; nearly all actives have a fitted effect of over 75% in size
Target sequence (Q96KQ7 913-1193 limits assumed): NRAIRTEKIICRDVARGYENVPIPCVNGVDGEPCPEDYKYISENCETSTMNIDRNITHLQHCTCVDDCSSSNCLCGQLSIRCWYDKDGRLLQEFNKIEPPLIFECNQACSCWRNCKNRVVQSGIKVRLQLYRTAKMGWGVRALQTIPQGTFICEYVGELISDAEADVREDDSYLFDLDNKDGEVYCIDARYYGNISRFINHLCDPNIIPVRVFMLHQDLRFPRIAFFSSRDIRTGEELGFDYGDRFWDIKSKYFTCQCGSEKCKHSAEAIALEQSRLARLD
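AlphaScreen read-out: biotin-H3K9 peptide (500 nM) methylation by 20 nM enzyme with 20 uM SAM, 2 h at room temperature after 15 min compound preincubation; anti-monomethyl H3K9 antibody plus donor/acceptor beads, 10 min dark.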
L3MBTL1 block – inhibitors of human L3MBTL1; AlphaScreen L3MBTL1–H3K9me1 peptide binding; Q9Y468; 230,000 compounds, 0.66% hits; Potency, µM (highest dose often 57.1 µM), for inactives: at the top dose activity, negative = inhibition, actives largely listed as inhibitors; also: % is scaled to controls: 0 for no effect and ±100 for the full control effect; nearly all actives have a fitted effect of over 60% in size
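AlphaScreen assay: L3MBTL1 (50 nM final) was preincubated 30 min at room temperature with biotinylated H3(1-15)K9me1 peptide (75 nM final), then 30 min with library compounds; streptavidin donor and nickel chelate acceptor beads (10 ug/mL final) added, 30 min dark.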
Sfp PPTase inh – blocks B. subtilis Sfp PPTase activity; Q9F4F7; Biochemical Sfp PPTase activity, qHTS; Potency, µM, inactives show largest response in the series, negative = inhibition, usual class: inhibitors; 310,000 compounds, 3.5% hits; AID 1490;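 also: the enzyme is Sfp with the accession as filed and its product quenches rhodamine fluorescence; 0% = enzyme reaction without inhibitor and -100% = no enzyme wells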
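Sfp 15 nM + cpd, 15 min RT; start w/ rhodamine-CoA 5 uM, BHQ-2-YbbR 12.5 uM (final); 50 mM Hepes pH 7.6, 10 mM MgCl2, 0.01% NP-40, 0.01% BSA; read 525/598 nm at 0 and 30 min.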
JMJD2A Tudor inh – JMJD2A Tudor domain (human) inhibition; Potency, µM (doses to about 114 µM), for inactives: top-dose activity change, negative = inhibition, hits mostly inhibitors; 390,000 compounds, 4.4% hits; AlphaScreen JMJD2A-Tudor / H3K4me3 peptide binding; AID 504339; O75164; also: % is scaled to controls: 0 for no effect and ±100 for the full control effect; nearly all actives have a fitted effect of over 50% in size
An asterisk follows results filed as active; ? = inconclusive; · = no result shown; [ ] = remark or other dose. An excerpt weighted towards active compounds, which were near 12% of everything screened. Calls follow the shape of the dose curve; as a rule, active = well fitted curve in the direction sought with a large enough effect; inconclusive = small, poorly fitted or top-dose-only effect, or another doubt; inactive = no such curve, though single readings can be large; an effect the other way counts as inactive or inconclusive. Potency is read from the fitted curve at half-maximal effect.

SMILES	HP1b chromo inh	BAZ2B block	G9a block	L3MBTL1 block	Sfp PPTase inh	JMJD2A Tudor inh
CCC1CN(C(=O)N2CCC(C(=O)NCc3cccc(F)c3)CC2)c2cc(C)ccc2O1 (stereo not given)	-10%	?	?	·	·	-24%
CC(C)(C)c1ccc(OCCn2cc(C(=O)c3ccco3)c3ccccc32)cc1	17%	-39%	-10%[59 µM]	·	·	-21%
COCCn1c(=N)c(C(=O)NCc2ccco2)cc2c(=O)n3ccccc3nc21	8%	-7%	56µM*	2%	0%	-31%
CSc1ccccc1NC(=O)CCc1ccccc1	37%	1%	-2%	9%	19%	18%
COc1ccc(C(=O)c2cn(CC(=O)Nc3ccc4c(c3)OCO4)c3ccc(OC)cc3c2=O)cc1	7%	-24%	?	·	·	-29%
CCC1(C)Cc2c(sc(NC(=S)NC(=O)c3ccccc3)c2C#N)CO1 (stereo not given)	-14%	-31%	45µM*	4%	-26%	-27%
CCCC(c1nnnn1C1CCCC1)N1CCN(c2ccccc2F)CC1 (stereo not given)	32%	-30%	50µM*	-8%	6%	-5%[11.4 µM]
Cc1cccc(Nc2ncc(NC(=O)c3cccc(F)c3)c(Nc3cccc(C)c3)n2)c1	0%	-34%	-48%[59 µM]	·	·	?
Cc1ccc(C2SCC(=O)N2Cc2cn3ccsc3n2)o1 (stereo not given)	38%	11%	?	4%	56µM*	-8%
O=S(=O)(Nc1cc(S(=O)(=O)N2CCOCC2)ccc1O)c1ccc2c(c1)OCCCO2	?	56µM*	1.3µM*	-2%	·	-32%
Cc1noc(NS(=O)(=O)c2ccc(NC(=O)CSc3nc4c(cc3C#N)CCCC4)cc2)c1C	39%	-9%	25µM*	0%	?	-12%
CCN(CC)C(=O)c1csc(Nc2cccc3ccccc23)n1	6%	?	40µM*	-12%	-10%	-30%
Fc1ccccc1CN1CCN(c2ncccn2)CC1	-31%	?	22µM*	12%	-23%	6.3µM*
Cc1ccc(CCNC(=O)c2cccc(Nc3nc4ccccc4nc3-n3nc(C)cc3C)c2)cc1	19%	3%	2%[59 µM]	·	·	-1%
O=C(NC(=S)Nc1nc(-c2ccc([N+](=O)[O-])cc2)cs1)c1ccco1	-15%	-24%	25µM*	·	-17%	-25%
CC(O)CCC(=O)NCCNC(=O)CCC(C)O (stereo not given)	-12%	8%	12%[59 µM]	-1%	1%	28µM*
CCN1C(=O)/C(=C/C=C2\N(CC)c3cc(S(=O)(=O)N(C)C)ccc3N2c2ccccc2)SC1=S	-17%	8.9µM*	?	?	?	-31%[11.4 µM]
CCOC(=O)C1=C(O)/C(=C\c2cc(C)n(-c3ccccc3F)c2C)N=C1C	20%	?	?	·	-22%	?
CCOc1ccc(N/C(C)=C/C(=O)c2ccc(C)o2)cc1	20%	?	50µM*	·	-4%	3%
O=c1cnnc(N/N=C/c2ccccn2)[nH]1	21%	8.9µM*	32%	·	8%	3.2µM*
O=C(CC1C(=O)NCCN1Cc1ccc(F)cc1Cl)NCc1ccon1 (stereo not given)	43%	-16%	32µM*	·	18%	-10%
COc1cc(/C=N/NC(=O)CCN2CCCCC2)ccc1O	28%	-3%	?	10%	-3%	-3%[11.4 µM]
COc1ccc(/C=N/Nc2ccc([N+](=O)[O-])cc2)cc1Cn1cc([N+](=O)[O-])cn1	42%	-31%	?	·	-22%	-21%[11.4 µM]
C/C(=N\NC(=O)c1ccccn1)C12CC3CC(CC(C3)C1)C2	36%	50µM*	?	2%	6%	?
COc1cc(C2Oc3ccccc3C=C2[N+](=O)[O-])cc(OC)c1OC (stereo not given)	-20%	35µM*	·	·	?	56µM*
SMILES	HP1b chromo inh	BAZ2B block	G9a block	L3MBTL1 block	Sfp PPTase inh	JMJD2A Tudor inh
COCCNc1nnc(SCC(=O)NC(=O)c2ccccc2)s1	35%	7%	50µM*	-4%	·	-11%
CC1CC(C)CN(Cc2nc(N)nc(Nc3ccc4ccccc4c3)n2)C1 (stereo not given)	-8%	50µM*	-6%[59 µM]	?	11%	-15%[11.4 µM]
Cc1ccc(NC(=O)CN2CCCC2)cc1Br	0%	?	50µM*	0%	-9%	56µM*
O=c1c2ccccc2nc(-c2ccccc2O)n1Cc1ccccc1	·	·	·	·	·	79µM*
S=C(Nc1ccc2c(c1)OCO2)Nc1ccc2c(c1)OCO2	?	?	?	-2%	-17%	-21%
O=C(Cc1nnc(-c2nc3ccccc3[nH]2)o1)Nc1cc(C(F)(F)F)ccc1Cl	·	·	·	·	·	-10%
CCOC(=O)c1c(S(=O)(=O)NCC(=O)Nc2ccc(F)cc2C)c(C)n(C)c1C	22%	0%	-2%[59 µM]	·	·	-4%
COc1ccc2c(-c3ccc(OCCN4CCOCC4)cc3)c(-c3ccccc3OC)sc2c1	-17%	·	·	-23%	·	?
Cc1cc(C)cc(NC(=O)CCn2cnc3ccccc3c2=O)c1	7%[57 µM]	-3%	-10%[59 µM]	·	·	-19%
CCOc1cc(/C=N/N=C2/NC(=O)C(CC(=O)O)S2)ccc1OS(=O)(=O)c1ccc(C)cc1 (stereo not given)	26%	?	11%	0%	23%	-7%
O=C(Nc1ccc2oc(=O)ccc2c1)c1ccc(-c2ccc(Cl)cc2)o1	23%	0%	4%	-5%	-10%	-5%
Cc1ccc(NC(=O)c2c(C)nc3sc(C(=O)Nc4ccc(F)cc4)c(N)c3c2-c2ccc(C)o2)c(C)c1	36%	-4%	11%[59 µM]	·	·	0%
CCc1ccccc1NC(=O)CN1C(=O)c2cccnc2Oc2ccc(Cl)cc21	28%	-5%	-35%[59 µM]	·	·	-24%
CCn1c(=O)n(CC)c2cc(N3CCCC3)c(NC(=O)c3ccc(F)cc3)cc21	26%	?	45µM*	·	-19%	-21%
N#Cc1ccc(OCC(=O)Nc2cc(S(=O)(=O)N3CCOCC3)ccc2N2CCOCC2)cc1	16%	-7%	71µM*	-7%	14%	0%
CC(C)Oc1ccccc1OCCN(C)C	?	45µM*	13µM*	5%	-54%	32µM*
CCc1cccc(C)c1NC(=O)c1cn2c3c(ccc(Cl)c3c1=O)OC(C)C2 (stereo not given)	23%	-3%	-45%[59 µM]	·	·	-15%
CC1(C)C2CCC(C2)C1(C)NC(=O)CN1CCOCC1 (stereo not given)	?	50µM*	10µM*	0%	-11%	32µM*
Cc1ccc(CCNC(=O)CCCc2nnc3n(C)c(=O)c4sccc4n23)cc1	20%	1%	7%[59 µM]	·	·	-15%
COc1ccc(C(=O)Nc2nnc(S(=O)(=O)N3CCCc4ccccc43)s2)cc1	-1%	?	-42%[59 µM]	·	·	?
